Laboratory results from PubChem BioAssay AID540333 (Southern Research Specialized Biocontainment Screening …, 2011).
About 320 (3.2%) of roughly 10,000 compounds were called active. Shown is part of a subset that was picked to be rich in actives. Values without a mark were called inactive. Rule as the data show it: active = CPE inhibition mostly above about 9.1% (no sharp cut-off); inactive = mostly below about 7.2%.

test: antivirals protecting cells from dengue CPE – CPE readout, HTS (AID 540333); details: Dengue virus CPE inhibition in host cells, at 20 µM; stronger effect = higher value

SMILES	CPE inhibition
Cc1ccccc1OCC(=O)N/N=C1\SCC(=O)N1Cc1ccccc1	inactive
Cc1ccc(NC(=S)N2CCN(C)CC2)c(C)c1	0.8%
O=C(CSc1nc2ccccc2s1)Nc1ccc(Cl)c(S(=O)(=O)N2CCOCC2)c1	0.03%
CC12CCC(C(=O)N3CCCc4ccccc43)(OC1=O)C2(C)C (stereo not drawn)	0.12%
COc1cc(/C=C2/C(=O)NN(c3ccc(Cl)cc3)C2=O)ccc1OC(=O)c1ccco1	8.14% (active)
CC(C)(C)NC(=O)C(c1c[nH]c2ccccc12)N(C(=O)Cn1nnc(-c2ccc(Cl)cc2)n1)c1ccccc1F (stereo not drawn)	17.2% (active)
CCn1cc([N+](=O)[O-])c(C(=O)Nc2ccn(C34CC5CC(CC(C5)C3)C4)n2)n1	0.05%
O=C(Nc1cccc(Cl)c1)Nc1cc(S(=O)(=O)N2CCOCC2)ccc1N1CCCC1	8.49%
COc1ccc(/C=C/c2nnc(NC(=O)CSc3ccc(Cl)cc3)s2)cc1	12.2% (active)
Cc1cc(C)c(-c2csc(NC(=O)c3n[nH]c(=O)c4ccccc34)n2)c(C)c1	2.35%
Cc1cc(C)c2[nH]c(=O)c(CN(Cc3cccs3)C(=S)NCC3CCCO3)cc2c1 (stereo not drawn)	2.9%
Cc1ccc(S(=O)(=O)N2CCC(=O)N(CCOCc3ccccc3)CC2)cc1	0.27%
CC(=O)c1cccc(NC(=O)C(OC(=O)c2cccs2)c2ccccc2)c1 (stereo not drawn)	0.01%
Cc1ccc(NCc2nc3ccccc3n2CCOc2ccccc2)cc1	14.9% (active)
O=C(O)CCN1CC2([N+](=O)[O-])C=CC(=O)C([N+](=O)[O-])(C1)C2CC(=O)c1ccccc1 (stereo not drawn)	0.01%
COc1ccc(O)c(C(=O)c2cc(C(=O)NCCc3ccccc3)c(=O)n(CCc3ccccc3)c2)c1	15.6% (active)
Cc1ccc(S(=O)(=O)NCCC(c2ccccc2)c2ccco2)cc1 (stereo not drawn)	inactive
O=C(CSc1nc2ccccc2[nH]1)Nc1ccc2c(c1)CCC2	2.09%
COc1ccc(C(=O)n2cc(C(=O)c3cc(C)ccc3O)cn2)cc1	inactive
O=C(CCC(=O)N1CCN(S(=O)(=O)c2ccc(Cl)cc2)CC1)Nc1ccc2ccccc2c1	11% (active)

SMILES	CPE inhibition
Cc1cccc([C@@H]2[C@@H]3C(=O)N(Cc4ccccc4)C(=O)[C@@H]3[C@]3(CC(C)C)C(=O)N(c4cccc(Br)c4)C(=O)N23)c1	1.25%
S=C(Nc1ccc(Oc2ccc(NC(=S)NC3CCCCC3)cc2)cc1)NC1CCCCC1	25.8% (active)
CC(C)CC(NC(=O)c1ccc(Cl)cc1)C(=O)OCc1cc([N+](=O)[O-])cc2c1OCOC2 (stereo not drawn)	1.44%
O=C1[C@@H]2[C@@H]3C[C@@H]([C@H]4ON=C(c5ccc(Cl)cc5)[C@@H]34)[C@@H]2C(=O)N1C1CCCCC1	10.9%
COc1ccc(/C(O)=C2/C(=O)C(=O)N(CCCN(C)C)C2c2cccc(Cl)c2)cc1OC (stereo not drawn)	0.13%
COC(=O)c1c(NC(C)=O)sc2c1CCCCC2	0.285%
c1ccc(NCc2nc3ccccc3n2CCOc2ccccc2)cc1	0.715%
COC(=O)[C@H]1[C@H](CCc2ccccc2)NC(=O)N(Cc2ccccc2)[C@@H]1C	inactive
N#C/C(=C\c1ccc(Sc2ccccc2)o1)c1nc2ccccc2[nH]1	13% (active)
CN(CC(=O)Nc1ccc(F)cc1)c1ccc(S(=O)(=O)N2CCCCC2)cc1[N+](=O)[O-]	2.78%
CC(=O)c1c(C)[nH]c(C(=O)Nc2nc(-c3ccc(Cl)cc3)cs2)c1C	26.9% (active)
O=C1N=C(N2CCCC2)CN1c1ccccc1	0.23%
O=C(COc1ccc(Cl)cc1)OCC(=O)N1CCCc2ccccc21	inactive
CCCCn1c(N)c(NCCC)c(=O)[nH]c1=O	inactive
CCn1c(O)c(N=NC(=O)c2ccc(CSc3nncn3C)cc2)c2ccccc21	inactive
O=C(CSc1nnc(SCc2ccccc2Cl)s1)N/N=C/c1c[nH]c2ccccc12	0.645%
CC(C)C(=O)NCCc1c[nH]c2ccccc12	0.48%
Cc1ccccc1CSCC(=O)Nc1ccccc1-c1ccccc1	2.64%
O=C(NC1CCCc2ccccc21)c1ccc(Br)cc1 (stereo not drawn)	3.09%
CC(C)NC(=S)NC(=O)c1ccc(-c2ccccc2)cc1	0.805%

SMILES	CPE inhibition
Nc1cc(Cl)ccc1C(=O)OCC(=O)NC(=O)NCc1ccccc1	19.5% (active)
Cc1ccccc1Nc1nc(N)nc(COC(=O)c2ccc(O)cc2)n1	inactive
CCOC(=O)C1=C(C)NC(=S)NC1/C=C/c1ccccc1 (stereo not drawn)	inactive
CN(CC(=O)Nc1ccc(Cl)c(Cl)c1)C(=O)/C=C/c1ccc(F)cc1	0.95%
CC(C)(C)OC(=O)C[C@H]1C/C=C\C[C@@H](CC(=O)N(CCO)Cc2ccccc2)C(=O)N[C@@H](c2ccccc2)COC1=O	inactive
CCOC(=O)c1ccc(NC(=O)c2c(N)n(Cc3ccccc3)c(=O)[nH]c2=O)cc1	inactive
COc1ccc(/C=N/N2CCN(C3c4ccccc4-c4ccccc43)CC2)cc1OC	0.5%
COc1ccc(C(=O)NCC(=O)OCC(=O)N2CCN(S(=O)(=O)c3ccccc3)CC2)cc1	inactive
O=C(COC(=O)c1oc2ccccc2c1COc1ccccc1)NCCN1C(=O)CSC1=O	1.47%
CN(Cc1cccc(Cl)c1Cl)C(=O)c1ccc(NC(=O)CC#N)cc1	inactive
CCC1CCCCN1C(=O)c1cccc(S(=O)(=O)Nc2cc(C(F)(F)F)ccc2Cl)c1 (stereo not drawn)	3.38%
COc1ccc([C@@H]2[C@@H]3C(=O)N(C(C)(C)C)C(=O)[C@@H]3[C@]3(Cc4ccccc4)C(=O)N(c4ccc(OC)cc4)C(=O)N23)cc1	0.525%
O=C(CN1CCN(Cc2ccccc2)CC1)Nc1ccc(S(=O)(=O)N2CCOCC2)cc1	inactive
N#C/C(=C\c1cccs1)c1nc2ccccc2[nH]1	inactive
O=C(COC(=O)CC1c2ccccc2CCN1S(=O)(=O)c1ccccc1)Nc1ccccc1 (stereo not drawn)	0.325%
CCC1Nc2ncnc(N3CCN(c4ccccc4)CC3)c2N(Cc2ccc(Br)cc2)C1=O (stereo not drawn)	11.1% (active)
COCCNC(=O)CCCC(=O)NCCOC	inactive
Cc1ccc(C(=O)c2cnc3cc4c(cc3c2S(=O)(=O)c2ccccc2)OCCO4)cc1	6.29%
